Screening data (PubChem BioAssay)
p53ts 39C tox – qHTS Screen for Compounds that Selectively Target Cancer Cells with p53 Mutations: Cytotoxicity of p53ts Cells at the Nonpermissive Temperature | H1299-p53A138V viability at 39C, ATP luminescence, 24 h | Potency, µM (series often up to 46.1 µM), most hits filed as cytotoxic | 130,000 tested, 1.5% active | AID 902, 2007; note: nearly all actives have a fitted effect of over 55% in size
Peg3 imprint – qHTS Assay for Compounds that Induce Erasure of Genomic Imprints; mouse ES Peg3-LacZ reporter, beta-gal luminescence, 40 h; Potency, µM (doses to about 60.7 µM), actives largely listed as activators; AID 1948, 2009; 110,000 tested, 0.02% active
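Readout: BetaGlo luminescence (5 min, room temp) for LacZ from the normally silent maternal Peg3 allele in female Peg3LacZ-Neo ES cells. Cells 300/well, 40 h, 37C, 5% CO2. Data normalized per plate to negative controls.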
p53ts 32C kill – qHTS Screen for Compounds that Selectively Target Cancer Cells with p53 Mutations: Cytotoxicity of p53ts Cells at the Permissive Temperature. H1299-p53A138V at 32C, ATP luminescence viability, 24 h. Potency, µM (series often up to 46.1 µM), most hits filed as cytotoxic. 130,000 tested, 0.93% active. AID 924, 2007; note: nearly all actives have a fitted effect of over 55% in size
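Cells: H1299 p53ts (A138V), 600/well, pre-incubated 16–30 h at 37C. Cpd up to 46 uM, 24 h, 32C. Readout: ATPlite luminescence, 20 min RT. Normalization: DMSO vs tamoxifen 100 uM. AC50 by Hill equation.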
IkB sig inh – IkB Signaling. ABC-DLBCL IkBa-CBG/CBR dual luciferase ratio, 4 h; response scale: scaled: untreated 0%, proteasome inhibitor 100%. Potency, µM (top dose mostly 57.1 µM). 110,000 tested, 0.04% active; active = well fitted curve in the direction sought with a large enough effect in the signal ratio, not every such curve was filed as active; inconclusive = small, poorly fitted or top-dose-only effect, or a change in a side signal; the % refers to the signal ratio;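 note: the direction sought is a rising ratio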
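Luminescence ratio of IκBα-fused green versus native red beetle luciferase in OCI-Ly3 cells, 4 h post-doxycycline with compound; red signal alone, scaled from basal (0%) to zero light (-100%), flagged nonspecific or cytotoxic effects.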
Each line names hits and unclear results; the compound was inactive in the other large screens. Shown are actives, neighbours in structure and some others; about 1.8% of the full set was active somewhere. Unless noted, calls come from the whole dose curve; as a rule, active = well fitted curve in the direction sought with a large enough effect; inconclusive = small, poorly fitted or top-dose-only effect, or another doubt; inactive = no such curve, though single readings can be large; an effect the other way counts as inactive or inconclusive.

CCOC(=O)c1ccc(NC(=O)c2ccc(C)c(S(=O)(=O)N3CCOCC3)c2)cc1	p53ts 39C tox inconclusive, p53ts 32C kill 15.8µM, IkB sig inh inconclusive
Cc1cc(C)cc(C(=O)Nc2nnc(SCC(=O)N3CCCc4ccccc43)s2)c1	none (no result: Peg3 imprint, p53ts 32C kill, IkB sig inh)
COc1ccc(CNc2ncnc3c2c(-c2ccccc2)cn3-c2ccc(C)c(Cl)c2)cc1	IkB sig inh inconclusive
CCOC(=O)c1ccc(NC(=O)CCCc2nc(-c3ccccc3Cl)no2)cc1	IkB sig inh inconclusive
COc1cc(C(=O)Oc2c(CN3CCOCC3)cc(Cl)c3cccnc23)cc(OC)c1OC	p53ts 39C tox 13µM, p53ts 32C kill inconclusive, IkB sig inh inconclusive
CC(C)c1ccc(-c2nnn(CCC(=O)O)n2)cc1	p53ts 39C tox inconclusive, p53ts 32C kill 10µM, IkB sig inh inconclusive
Cc1ccc(CNC(=O)Cc2c(C)c3c(cc(C)c4c(C)coc43)oc2=O)cc1	none
CC(=O)c1cnc2c(-c3ccc(Cl)cc3)c(C)nn2c1C	none (no result: Peg3 imprint, IkB sig inh)
Cc1cccc(OCC(O)Cn2c(=N)n(CCN3CCCCC3)c3ccccc32)c1 (stereo not drawn)	p53ts 39C tox 13µM, IkB sig inh inconclusive
COc1cccc(-c2cc(C(=O)N3CCCCCC3)no2)c1	p53ts 39C tox 10µM, p53ts 32C kill 13µM, IkB sig inh inconclusive
O=C(CSc1nc2ccccc2o1)Nc1nc2c(s1)CCCC2	p53ts 39C tox 13µM, p53ts 32C kill inconclusive, IkB sig inh inconclusive
Cc1cccc2c1-c1sc(C(=O)NCCCN3CCN(c4cccc(Cl)c4)CC3)cc1CO2	p53ts 39C tox 13µM
CCSc1nnc(NC(=O)c2ccccn2)s1	p53ts 39C tox 10µM, p53ts 32C kill 10µM, IkB sig inh inconclusive
COc1ccc(O[C@H]2C=C[C@@H](c3ccccc3)O[C@H]2COC(=O)CC/C(C)=N\O[C@@H](C)c2cc(-c3c(C)cc(C)cc3C)no2)cc1	none (no result: Peg3 imprint, IkB sig inh)
COc1ccc2c(c1)[n+]([O-])c(/C(C)=N/NC(N)=S)c(C)[n+]2[O-]	none (no result: Peg3 imprint)
Cc1ccccc1C(=O)Nc1ccc(OCc2cc(=O)n3cccc(C)c3n2)cc1	none
O=C(Nc1ccc2oc(-c3cccc(Cl)c3Cl)nc2c1)c1cccc(Br)c1	p53ts 39C tox 10µM, p53ts 32C kill inconclusive
NC(=O)CN1C(=O)C2(SCC(=O)N2c2cccc(F)c2)c2ccccc21 (stereo not drawn)	none
CN1CCN([C@@H]2Cc3ccccc3Sc3ccc(Cl)cc32)CC1	p53ts 39C tox 16µM, p53ts 32C kill 20µM (no result: Peg3 imprint)
CC(C)c1ccc(C2N=C(N)Nc3nc4ccccc4n32)cc1 (stereo not drawn)	p53ts 39C tox 10µM, IkB sig inh inconclusive
O=C(NCC1CCN(Cc2cccc(Cl)c2)CC1)Nc1ccc(F)c(Cl)c1	p53ts 39C tox inconclusive, IkB sig inh inconclusive
COc1ccc(-c2nc3ccccc3s2)cc1NC(=O)c1ccc(F)cc1	p53ts 39C tox 12.6µM
Cc1cc(C)nc(Nc2ccc(N3CCOCC3)cc2)n1	p53ts 39C tox inconclusive, p53ts 32C kill 13µM
CCN1CCN(CCCNC(=O)c2cc3c(s2)-c2c(C)cccc2OC3)CC1	p53ts 39C tox 25µM, p53ts 32C kill inconclusive, IkB sig inh inconclusive
CCOC(=O)c1c(C)oc2c1c(C(c1cccnc1)N1CCN(C)CC1)c(O)c1ccccc12 (stereo not drawn)	IkB sig inh inconclusive
CC(=O)Nc1nonc1NC(C)=O	none
C[C@@]12C[C@H](O)[C@@H]3[C@H](CCC4=CC(=O)CC[C@]43C)[C@H]1CC[C@@H]2c1csc(N)n1	none (no result: Peg3 imprint)
CCOc1ccc(CCNC(=O)CCCn2nc(C)c3sc4ccccc4c3c2=O)cc1	p53ts 39C tox inconclusive
Cc1ccc2oc(-c3ccccc3)c(O)c(=O)c2c1	none
CC(C)c1ccc2oc(-c3cc(NC(=O)c4cccnc4)ccc3Cl)nc2c1	p53ts 39C tox inconclusive, p53ts 32C kill 20µM, IkB sig inh inconclusive
O=C(c1ccncc1)N1CCN(C(=O)c2cccc3ccccc23)CC1	none
Cc1cc(C)c2c(N)c(C(=O)Nc3ncc(C)s3)sc2n1	p53ts 39C tox 0.794µM, p53ts 32C kill 1µM (no result: Peg3 imprint, IkB sig inh)
CC(=O)OCC1OC(C#Cc2ccc(C)cc2C)C=CC1OC(C)=O (stereo not drawn)	p53ts 39C tox inconclusive (no result: Peg3 imprint, IkB sig inh)
Cc1ccc(-n2ncc3c(N4CCN(C)CC4)ncnc32)cc1Cl	p53ts 39C tox inconclusive, IkB sig inh inconclusive
CC(C)Oc1ccc(CNC(=O)c2sc3ncccc3c2-n2cccc2)cc1	IkB sig inh inconclusive
CCc1ccc(NCc2cccn2-c2nnc(N3CCCCCC3)s2)cc1	IkB sig inh inconclusive
